Experimental data from PubChem BioAssay (NCI).
About 79,000 compounds went through this panel and 15% of them were active in at least one assay; those are over-represented in the sample as a whole. The source made the active and inactive calls. Rule as the data show it: active = growth inhibition above about 70%; inactive = the rest.

Assay: NCI Yeast Anticancer Drug Screen. Data for the rad50EPP+ strain (AID 151);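 also: 0% = growth of vehicle-treated control cultures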
Conditions: S. cerevisiae rad50 mutant strain, stronger effect = higher value
Experimental: Growth inhibition of yeast strains with defined genetic alterations is measured as a screen for potential anti-cancer activity. Selected strains with alterations in DNA damage repair or cell cycle control were exposed to compounds and growth inhibition was measured relative to vehicle treated controls. The strain used in this assay is rad50EPP+

Measured: growth inhibition

CCCCC(=O)c1c(O)nc2sccn2c1=O
active: at 33.0 µM 94% | at 100.0 µM 95%
inactive: at 1.2 µM 2% | at 3.7 µM 7% | at 11.0 µM 58%

CCCCCCCCCCCc1nc(N)n[nH]1
active: at 100.0 µM 70%
inactive: at 1.2 µM -1% | at 3.7 µM 7% | at 11.0 µM 16% | at 33.0 µM 55%

COc1cc(NCc2ccc3nc(N)nc(N)c3c2C)cc(OC)c1OC
inactive: at 1.2 µM -5% | at 3.7 µM -4% | at 11.0 µM -4% | at 33.0 µM 6% | at 100.0 µM 27%

O=C(Nc1cccc(C(F)(F)F)c1)Oc1ccc(Cl)cc1C(=O)c1ccccc1
active: at 100.0 µM 96%
inactive: at 1.2 µM 26% | at 3.7 µM 7% | at 11.0 µM 34% | at 33.0 µM 41%

CCC(c1ccc(O)cc1)C(CC)c1ccc(OCCN)cc1 (stereo not given)
inactive: at 1.2 µM -3% | at 3.7 µM 1% | at 11.0 µM 12% | at 33.0 µM 1% | at 100.0 µM 10%

O=C(N/N=C\c1c(Cl)cccc1Cl)N/N=C/c1c(Cl)cccc1Cl
inactive: at 1.2 µM 7% | at 3.7 µM 19% | at 11.0 µM 10% | at 33.0 µM 2% | at 100.0 µM 5%

O=C(NCCCCCN1CCC2(CCCCC2)CC1)C(C1CCCCC1)C1CCCCC1
active: at 100.0 µM 99%
inactive: at 1.2 µM -1% | at 3.7 µM 0% | at 11.0 µM 3% | at 33.0 µM 10%

COc1ccc2c(c1)[nH]c1c(/C=C/c3ccccc3)nccc12
active: at 100.0 µM 78%
inactive: at 1.2 µM 0% | at 3.7 µM 7% | at 11.0 µM 13% | at 33.0 µM 46%
